# Only a selection was taken, and hits are over-represented in it overall.
# HT1080 IDH1KD tx: kills HT-1080 cells with IDH1 knockdown; HT-1080 IDH1 knockdown viability, ATP luminescence, 48 h; Potency, µM (top dose mostly 46.1 µM), for inactives: at the top dose activity, negative = toxicity, hits mostly cytotoxic; 360,000 compounds, 2% hits; AID 686971;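 also: potency is read from the fitted curve at half-maximal effect; 0% = DMSO wells and -100% = cell-free medium wells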
#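 Assay cells: HT-1080 with IDH1 knockdown, 750 per well, RPMI/5% FBS. Exposure: 48 h at 37 °C following 2 h pre-incubation. Read: CellTiter-Glo luminescence; fitted concentration-response, curve class assigned.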
# HT1080NT lethal: kills 2HG-producing HT-1080-NT fibrosarcoma cells. HT-1080-NT fibrosarcoma viability, CellTiter-Glo ATP luminescence, 48 h. Potency, µM (doses to about 46.1 µM), for inactives: top-dose activity, negative = less viability, hits mostly cytotoxic. 360,000 compounds, 1.6% hits. AID 686970;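 also: NT is the 2HG producing partner of a matched IDH1 knockdown line; potency is read from the fitted curve at half-maximal effect; 0% = DMSO-treated cells and -100% = media-only wells without cells; nearly all actives have a fitted effect of over 55% in size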
#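 Viability of the 2HG-overproducing fibrosarcoma line after 48 hours of compound exposure at 37 degrees C was determined by luminescence with CellTiter-Glo, and concentration-effect curves were then fitted and categorized.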
# 12-LOX inh: ALOX12 (human) lipoxygenase inhibition | P18054 | 580,000 compounds, 1.1% hits | purified 12hLO, xylenol orange hydroperoxide absorbance | AID 1671190 | Potency, µM (titrated, usually from 108 µM), without a hit: at the highest dose activity change, negative = inhibition, most hits filed as inhibitors; also: potency is read from the fitted curve at half-maximal effect
# Target sequence (P18054 whole entry, looked up): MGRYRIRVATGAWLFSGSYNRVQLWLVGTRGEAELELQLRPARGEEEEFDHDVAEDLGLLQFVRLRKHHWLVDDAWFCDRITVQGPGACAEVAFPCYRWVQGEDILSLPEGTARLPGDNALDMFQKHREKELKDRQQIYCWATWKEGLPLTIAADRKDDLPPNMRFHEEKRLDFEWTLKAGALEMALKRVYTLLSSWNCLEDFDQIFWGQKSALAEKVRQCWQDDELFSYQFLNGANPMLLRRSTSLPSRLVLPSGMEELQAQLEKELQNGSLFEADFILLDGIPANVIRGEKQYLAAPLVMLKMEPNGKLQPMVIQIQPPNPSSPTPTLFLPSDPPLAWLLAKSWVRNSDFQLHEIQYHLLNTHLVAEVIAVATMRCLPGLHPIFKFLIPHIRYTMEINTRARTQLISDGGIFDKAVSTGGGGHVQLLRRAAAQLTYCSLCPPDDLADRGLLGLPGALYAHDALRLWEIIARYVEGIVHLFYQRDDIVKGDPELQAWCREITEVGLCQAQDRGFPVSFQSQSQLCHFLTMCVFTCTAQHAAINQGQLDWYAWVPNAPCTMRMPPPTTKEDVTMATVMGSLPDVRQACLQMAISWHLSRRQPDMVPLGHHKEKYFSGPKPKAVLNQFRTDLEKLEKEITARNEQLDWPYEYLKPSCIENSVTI
#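 Purified human 12hLO (150 nM final) in 25 mM Hepes, 0.01% Triton X-100, pH 7.0 was preincubated 15 min at room temperature with compound. Then 40 uM arachidonic acid was added, 30 min. Hydroperoxide was read by Fe-XO absorbance ratio 573/405 nm.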
# IL-1B inflam inh: inflammasome signaling inhibition, IL-1 beta readout | THP-1 LPS/ATP IL-1B secretion, AlphaLISA, 16 h; hits give low values | activity change, % at 57.5 µM | 360,000 compounds, 4.7% hits | AID 743279; in the data active = activity change below about -50%; inconclusive = mostly about -30% to -49%
#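 Secreted IL-1B measured by AlphaLISA bead assay after 16 h compound exposure of THP-1 cells; compounds (final up to 57.5 uM) added 1 h before LPS (250 ng/mL) and ATP (1.25 mM) stimulation; lower signal means less secretion.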
# TDP1 cell noCPT: qHTS for Inhibitors of human tyrosyl-DNA phosphodiesterase 1 (TDP1): qHTS in cells in absence of CPT. DT40 Tdp1-/- hTDP1 cells, no CPT, ATP luminescence, 48 h. 420,000 compounds, 15% hits. AID 686978, 2013. Potency, µM (highest dose often 46.2 µM), without a hit: at the top dose activity change, negative = growth inhibition, actives largely listed as inhibitors; also: potency is read from the fitted curve at half-maximal effect; nearly all actives have a fitted effect of over 55% in size
#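 DT40 Tdp1-/-;hTDP1 cells, no CPT (DMSO vehicle only), 400 cells/well; compounds pin-transferred; ≥48 hr, 37 °C; CellTiter-Glo 30 min RT dark, luminescence read.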
# DT40 TDP1 CPT: DT40-hTDP1 cell growth loss with CPT | chicken DT40 Tdp1-/-;hTDP1 cells + 20 nM CPT, ATP luminescence, 48 h | 420,000 compounds, 12% hits | Potency, µM (doses to about 46.2 µM), inactives show at the highest dose activity change, negative = growth inhibition, actives largely listed as inhibitors; also: potency is read from the fitted curve at half-maximal effect; nearly all actives have a fitted effect of over 55% in size
#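 Chicken DT40 Tdp1-/- cells complemented with human TDP1, 400 cells/well, exposed to compounds plus 20 nM camptothecin for at least 48 h at 37 C; viability read as ATP content by CellTiter-Glo luminescence.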
# Starred values were filed as active, the others as inactive; ? = inconclusive; . = no result given; [ ] = another dose, or the depositor's remark. Unless noted, calls follow the shape of the dose curve; as a rule, active = well fitted curve in the direction sought with a large enough effect; inconclusive = small, poorly fitted or top-dose-only effect, or another doubt; inactive = no such curve, though single readings can be large; an effect the other way counts as inactive or inconclusive. Unless noted, % is scaled to controls: 0 for no effect and ±100 for the full control effect.
SMILES,HT1080 IDH1KD tx,HT1080NT lethal,12-LOX inh,IL-1B inflam inh,TDP1 cell noCPT,DT40 TDP1 CPT
CCCCOc1ccc(C(=O)Nc2ccc3oc(=O)ccc3c2)cc1,.,.,3.2%,.,.,.
COc1ccc(C23CC4CC(CC(C4)C2)C3)cc1C(=O)NCCN(C)C,?,?,?,-12.6,8.2µM*,20.6µM*
Cn1c(CNc2nc3ccccc3n2CCN2CCCCC2)nc2ccccc21,-7.6%,-1.5%,0.0%,-8.0,?,-23.7%
O=C(OC1CCCCC1)c1ccc(SCc2ccccc2F)c([N+](=O)[O-])c1,.,.,-1.6%,.,.,.
Cc1nccn1CC(O)Cn1c2ccccc2c2ccccc21 (stereo not drawn),-24.9%,?,0.0%,-52.9*,?,?
COc1ccc2c(c1)CCc1c(C(=O)Nc3c(C)nn(Cc4ccc(Cl)c(Cl)c4)c3C)noc1-2,.,.,?,.,13µM*,11.6µM*
CCc1ccccc1NS(=O)(=O)c1ccc2[nH]cc(C(=O)NC3CCCC3)c(=O)c2c1,18.4µM*,?,?,-29.9,?,?
CC(NC(=O)COc1ncnc2ccc(Br)cc12)c1ccccc1 (stereo not drawn),.,.,1.0%,.,.,.
CCc1nc2ccc(C(=O)N(C)Cc3ccco3)cn2c1N(C)CCCc1ccccc1,?,?,-25.3%,?,16.4µM*,16.4µM*
Cc1c(Br)c(=O)oc2c(Br)c(O)c(O)cc12,-19.7%,-16.3%,22.4µM*,109.9,7.3%,4.0%
CC(C)(C)C(=O)NCCCC(=O)NC1CCCC1,.,.,-8.4%,.,.,.
COc1ccc(/C=C(\C#N)C(=O)N2CCOCC2)cc1Br,3.1%,5.6%,-12.2%,-67.8*,-5.5%,2.7%
CC(C)CC(c1nnnn1CC1CCCO1)N1CCN(c2cccc(Cl)c2)CC1 (stereo not drawn),0.2%,2.1%,0.0%,-4.1,16.4µM*,25.9µM*
O=C(CCc1nc2ccccc2c(=O)[nH]1)N1CCCc2ccccc21,-15.8%,-20.2%,-22.2%,52.8,8.2µM*,?
O=[N+]([O-])c1ccc(-c2ccc(/C=N/c3c(-c4ccco4)nc4ccccn34)o2)cc1,?,?,-28.4%,12.7,7.31µM*,20.6µM*
CCc1ccc(C(=O)N2CCN(C(=O)c3nnn4c3COC(c3ccc(OC)cc3)C4)CC2)cc1 (stereo not drawn),.,.,8.1%,.,.,.
COc1ccccc1/C=C/CN1CCCC(CCC(=O)NCc2ccc(F)c(F)c2)C1 (stereo not drawn),?,?,-16.6%,-74.5*,?,?
COc1ccc(Cl)cc1NC(=O)CN(C)C(=O)c1ccc2c(c1)CC(c1ccccc1)OC2=O (stereo not drawn),-3.4%,0.0%,150.4%,-3.0,16.4µM*,14.6µM*
COc1ccc(C2(CNC(=O)c3ccccc3)CCOCC2)cc1,14.7%,-2.0%,?,.,-2.6%,-3.0%
N=c1ccn(Cc2ccc(Cl)cc2Cl)cc1,-10.2%[9.24 µM],?,-5.3%,?,5.17µM*,3.66µM*
O=S(=O)(CCN1CCCCC1)CCS(=O)(=O)CCN1CCCCC1,15.0%,15.5%,-12.8%,-71.4*,-26.8%,?
COc1ccccc1CC(=O)NCc1cccs1,.,.,7.0%,.,.,.
COC(=O)c1ccc(C2c3c(-c4cccc(OC)c4)n[nH]c(=O)c3Nc3nnnn32)cc1 (stereo not drawn),.,.,-25.5%,.,.,.
COCC(=O)Nc1ccc(N2CCOCC2)c(S(=O)(=O)Nc2ccccc2OC)c1,-4.9%,-4.0%,?,-2.4,?,-18.8%
Cn1nc(C(F)(F)F)c(-c2ccc(F)cc2)c1NC(=O)Nc1ccc(F)cc1,?,23.1µM*,12.6%,.,14.6µM*,16.4µM*
SMILES,HT1080 IDH1KD tx,HT1080NT lethal,12-LOX inh,IL-1B inflam inh,TDP1 cell noCPT,DT40 TDP1 CPT
CCOC(=O)c1c(-c2ccccc2)nc2ccccn12,0.6%,-8.1%,0.0%,-15.4,?,?
CSCC[C@H](C=O)NC(=O)[C@H](CC(C)C)NC(=O)[C@H](CC(C)C)NC(C)=O,.,.,0.0%,.,15µM*,18.8µM*
CC(=O)N1c2c(cc(Br)cc2S(=O)(=O)NCc2ccccc2Cl)CC1C (stereo not drawn),.,.,-23.4%,.,?,?
CCOC(=O)c1c(NC(=O)CN2CCc3ccccc32)sc(C)c1CC,.,.,-69.3%,.,.,.
CN(Cc1ccccc1)C(=O)C1CC(=O)N(c2n[nH]c3cc(Br)ccc23)C1 (stereo not drawn),.,.,0.6%,.,.,.
COc1cccc(N2CCN(C(=O)c3ccc(Cn4c(=O)[nH]c5cc(OC)c(OC)cc5c4=O)cc3)CC2)c1,.,.,-7.4%,.,4.11µM*,9.2µM*
Nc1nc2c(s1)C(c1ccc(Br)cc1)CC(=O)N2 (stereo not drawn),.,.,27.4%,.,.,.
O=C(N/N=C\c1cccc([N+](=O)[O-])c1O)C1COc2ccccc2O1 (stereo not drawn),?,?,-11.1%,85.0,5.17µM*,5.17µM*
Clc1ccc(CN2CCSCC2)c(Cl)c1,14.3%,1.6%,?,9.8,-17.0%,0.5%
COc1ccccc1N1CCN(c2ccc(-c3nc(-c4ccccc4C)no3)cc2[N+](=O)[O-])CC1,.,.,-20.9%,.,9.8%,0.1%
COc1ccc(Nc2nc(-c3cccs3)nc3ccccc23)cc1,?,?,?,-2.9,23.1µM*,?
Cc1ccc(CN(C(=O)c2cc(=O)c3cc(Cl)c(C)cc3o2)c2ccccn2)o1,.,.,25.1µM*,.,.,.
CCOC(=O)c1ccc(N2C(=O)C3C(C2=O)C(C(=O)c2ccc(Cl)cc2)N2CCCC32)cc1 (stereo not drawn),?,?,-62.2%,-66.1*,20.6µM*,14.6µM*
NC(=O)c1cc(S(=O)(=O)N2CCCC2)ccc1OCC(=O)Nc1ccc(Oc2ccccc2)cc1,.,.,-3.2%,.,.,.
O=C(NCC(c1ccc(Cl)cc1)N1CCCCC1)c1ccc(F)cc1 (stereo not drawn),.,.,?,.,13µM*,13µM*
CCCc1nn2c(=O)cc(COC(=O)c3cccc(NC(=O)COc4ccccc4C)c3)nc2s1,.,.,-8.4%,.,18.4µM*,?
Cc1ccc(C)c(Cn2c3ccccc3c3cnn(CC(=O)NCCCN4CCCCC4)c(=O)c32)c1,?,?,-20.1%,?,16.4µM*,?

# Compound activity (PubChem BioAssay)
